Each structure is given as a SMILES string. Among all 100,000 compounds or so, about 770 (0.77%) were called active. The sample holds actives, similar compounds and a random draw of the others, so the mix is not that of the screen. Unmarked numbers belong to inactive results. Rule as the data show it: active = inhibition above about 50%; inactive = the rest.

Here are results for 95 compounds from PubChem BioAssay AID372 (MTDP, 2006).

The target in this assay is Gag-Pol polyprotein (Human immunodeficiency virus type 1 group M subtype B (isolate HXB2)) (UniProt P04585). The assay can be described thus: RNase H inhibition, HIV 1 Gag Pol polyprotein, FRET biochemical assay, screening (AID 372). The following applies: HIV-1 RT RNase H, FRET RNA/DNA substrate fluorescence; at 10 µM; hits give high values.
With `Cc1cccc(OCC(=O)Nc2ccc3oc(-c4cccc(I)c4)nc3c2)c1`, the inhibition is 22%.

Regarding `COc1cccc(NC(=O)Nc2nnc(-c3ccccc3SCc3ccccc3F)s2)c1`, the inhibition is 23%.

Turning to `Cc1ccc(OCC(=O)Nc2nc(-c3ccccc3)cs2)c(C)c1`, the inhibition is 5%.

`NNC(=O)COc1ccccc1-c1ccccc1`: the inhibition is 14%.

For `c1ccc(Nc2nc(-c3ccccc3)[n+](-c3ccccc3)s2)cc1`, the inhibition was 30%.

On to `COc1cc(-c2nc(-c3ccccc3)c(-c3cc([N+](=O)[O-])ccc3C)[nH]2)cc(OC)c1OC`, for which the inhibition is 33%.

Consider `O=C(CSc1nc2ccccc2s1)NNC(=O)NC1CCCCC1`, for which the inhibition is 0%.

Consider `O=C(Nc1ccc(Cl)cc1)c1ccc(Br)o1`, for which the inhibition was 8%.

On to `COc1ccc(N=C(C)c2cc(Cl)ccc2O)cc1`, for which the inhibition was 31%.

For `Cc1ccc(NC(=O)c2ccc(Cl)c(Cl)c2)c([N+](=O)[O-])c1`, the inhibition is 1%.

`COc1cc(C(=O)N/C(=C/c2ccco2)C(=O)Nc2ccccc2)cc(OC)c1OC`: the inhibition was 9%.

Take `Cc1sc(NC(=O)c2ccc(-c3ccccc3)cc2)c(C(N)=O)c1C`: the inhibition is 13%.

Turning to `C=CCNC(=S)Nc1ccc2nc3c4ccccc4c4ccccc4c3nc2c1`, the inhibition was 24%.

As to `Cc1ccc(-c2nc3cc(Cl)ccc3o2)cc1NC(=O)c1cccc([N+](=O)[O-])c1`, the inhibition is 57% (active).

In the case of `COC(=O)c1c(NC(=S)Nc2ccccc2)sc2c1CCCC2`, the inhibition is 59% (active).

As to `CC(=O)/C=C/c1ccc(-c2cc(Cl)ccc2Cl)o1`, the inhibition is 54% (active).

Take `CC(C)C1=CC(=NS(=O)(=O)c2ccc(Cl)cc2)C=C(C(C)C)C1=O`: the inhibition was 5%.

Consider `CC(C)=NNC(=O)Sc1cc(O)c(Cl)cc1O`, for which the inhibition was 66% (active).

As for `Cc1cccc(C2(c3cccc(C)c3)CC2C(=O)Nc2cc([N+](=O)[O-])ccc2O)c1` (stereo not given), the inhibition is 30%.

Turning to `C=CC(=O)NC1(CCC)CCCCC1`, the inhibition was 11%.

With `Cc1ccc(C(=O)Nc2cc(Cl)ccc2C)c(Cl)c1`, the inhibition is 14%.

As for `O=C(O)CCCN1C(=O)/C(=C/c2cccc(Br)c2)SC1=S`, the inhibition is 10%.

For the compound `CC(=O)N(C1=C(Cl)C(=O)c2ccccc2C1=O)c1ccc(Br)cc1`, the inhibition is 69% (active).

As for `O=C1c2ccccc2C(=O)c2cc(NC(=O)c3coc4ccccc34)ccc21`, the inhibition is 63% (active).

Turning to `COC(=O)c1c(NC(=O)c2ccccc2C)sc2c1CCC(C)C2` (stereo not given), the inhibition is 12%.

In the case of `O=C(c1ccccc1)c1cc(Cl)cc2c1NC(C(=O)O)C1CC=CC21` (stereo not given), the inhibition is 30%.

Consider `O=C1NC(=S)N(c2cccc(Br)c2)C(=O)/C1=C/c1cccn1-c1ccccc1`, for which the inhibition is 39%.

Take `COc1ccc(-c2nnc(N)s2)cc1`: the inhibition is 7%.

Consider `O=C(NC(=S)Nc1cccc(-c2nc3ccccc3s2)c1)c1cccs1`, for which the inhibition is 7%.

`Cc1ccc(/C=C/C(=O)Nc2ncc(Cc3cc(Cl)ccc3Cl)s2)cc1`: the inhibition was 24%.

Regarding `O=C1C2C3C=CC(C3)C2C(=O)N1/N=C/c1ccccc1I` (stereo not given), the inhibition was 0%.

Take `COc1ccc(C)cc1NC(=O)C(=O)NCc1ccc(C)cc1`: the inhibition is 5%.

As for `O=C1c2ccc(Oc3ccc([N+](=O)[O-])cc3)cc2C(=O)N1c1nc2ccccc2s1`, the inhibition was 11%.

In the case of `COc1cccc(/C=N/NC(=O)c2ccccc2O)c1`, the inhibition is 11%.

For the compound `COc1ccc(-n2nc3cc(C)c(NC(=O)c4cc(Cl)ccc4Cl)cc3n2)cc1`, the inhibition was 35%.

Take `Cc1cc(=O)oc2cc(OC(=O)CCCOc3ccc(Cl)cc3Cl)ccc12`: the inhibition is 18%.

`NC(=O)C1CCN(C2CC(=O)N(c3ccc(Cl)cc3)C2=O)CC1` (stereo not given): the inhibition is 12%.

On to `CC(=O)c1cc(C#N)c(SCC(=O)c2ccc(O)c(O)c2)nc1C`, for which the inhibition was 75% (active).

With `COc1cc(/C=C2\SC(=O)N(c3ccccc3)C2=O)ccc1O`, the inhibition was 27%.

For the compound `O=C1c2ccc(-c3nc4ccccc4c(=O)o3)cc2C(=O)N1c1cccc(I)c1`, the inhibition was 0%.

For `O=C(Nc1ccc(Cl)c(Cl)c1)OCCOc1cccc(Br)c1`, the inhibition is 44%.

In the case of `CCN1C(=O)/C(=C\c2ccc(O)cc2O)SC1=S`, the inhibition was 70% (active).

As for `COc1ccc(C(=O)NC(=S)Nc2ccc(Br)cc2)cc1[N+](=O)[O-]`, the inhibition is 0%.

For `O=C(COc1ccccc1Cl)NNC(=O)c1cc2ccccc2cc1O`, the inhibition is 6%.

Turning to `COc1cccc(C(=O)Nc2ccc(-c3cc4ccccc4oc3=O)cc2)c1`, the inhibition was 45%.

Regarding `CC(C)COc1ccc(C(=O)Nc2ccc(-c3nc4ccccc4o3)cc2)cc1`, the inhibition was 64% (active).

As to `Cc1cc(Cl)ccc1NC(=O)CN(c1cccc(Br)c1)S(C)(=O)=O`, the inhibition was 12%.

Take `CN1C(=O)C(=Cc2ccc(-c3ccc(Cl)c([N+](=O)[O-])c3)o2)C(=O)N(C)C1=S`: the inhibition is 30%.

For `Cc1ccc(/C=C2\C(=O)NC(=S)N(c3ccc(Br)cc3C)C2=O)o1`, the inhibition was 24%.

For the compound `COc1ccc(CCN2C(=O)/C(=C\c3cccc4ccccc34)SC2=S)cc1OC`, the inhibition is 9%.

With `CC(C)=NNC(=O)C(=O)Nc1ccc(Cl)c(Cl)c1`, the inhibition was 12%.

In the case of `Fc1ccc(/C=N/c2ncn[nH]2)cc1`, the inhibition was 6%.

For `COc1ccc2ccccc2c1-c1cc(C(=O)N/N=C/c2ccc(C)cc2)[nH]n1`, the inhibition was 13%.

With `COc1ccc(C(=O)NC(=S)Nc2cccc(-c3nc4cc(Cl)ccc4o3)c2)cc1[N+](=O)[O-]`, the inhibition was 23%.

With `Cc1ccc(S(=O)(=O)c2nc(N)sc2Cl)cc1`, the inhibition was 30%.

For the compound `Cc1ccccc1/C=N/NC(=O)Nc1ccccc1`, the inhibition is 16%.

In the case of `CS(=O)(=O)N(CC(=O)NCCSc1ccc(Cl)cc1)c1ccc(Br)cc1`, the inhibition is 8%.

Consider `CC(CCC(=O)Nc1nc2ccccc2s1)CC(=O)Nc1nc2ccccc2s1` (stereo not given), for which the inhibition was 15%.

Consider `CC(C)OC(=O)c1ccc(NC(=O)c2ccc(Br)cc2)cc1`, for which the inhibition is 11%.

For `COc1cc2ccccc2cc1C(=O)Nc1cccc2ccccc12`, the inhibition was 10%.

Turning to `O=C(Nc1ccc(-c2nc3ccccc3[nH]2)cc1)c1ccc(Cl)cc1`, the inhibition is 14%.

For the compound `COc1ccc(-c2c(C#N)c(N)nc(SCC(=O)OCc3ccccc3)c2C#N)cc1`, the inhibition is 15%.

Consider `CSCCNS(=O)(=O)c1ccc(C)c([N+](=O)[O-])c1`, for which the inhibition is 0%.

With `O=C1C=CC(=NS(=O)(=O)c2cccc([N+](=O)[O-])c2)C=C1`, the inhibition was 45%.

Turning to `O=C1NC(=Nc2cccc(O)c2)S/C1=C/C(Cl)=C/c1ccc([N+](=O)[O-])cc1`, the inhibition was 51% (active).

For `Oc1ccc(/C=N/Nc2nncc(-c3ccccc3)n2)cc1`, the inhibition was 5%.

Take `COCCOC(=O)c1ccc(NC(=O)C(C)Oc2ccc(Cl)cc2C)cc1` (stereo not given): the inhibition was 11%.

With `Cc1cc2c(c(=O)o1)C(c1cccs1)C(C#N)=C(N)O2` (stereo not given), the inhibition was 4%.

Turning to `COc1cc(/C=N\NC(=O)CSc2nc3ccccc3o2)ccc1O`, the inhibition is 25%.

For `O=C(/C=C/c1ccco1)Nc1ccc(-c2nc3cc(Cl)ccc3o2)cc1`, the inhibition was 51% (active).

With `COc1ccccc1CNS(=O)(=O)c1ccc(Cl)cc1`, the inhibition was 0%.

In the case of `Cc1sc(NC(=O)c2ccc(Br)o2)c(C#N)c1C`, the inhibition is 4%.

As to `C/C(=N\NC(=O)c1cc(C)[nH]n1)c1ccc(N)cc1`, the inhibition is 5%.

`CCOC(=O)C1=C(C)N=c2s/c(=C\c3ccc(-c4ccc(C)c([N+](=O)[O-])c4)o3)c(=O)n2C1c1ccc2c(c1)OCO2` (stereo not given): the inhibition was 8%.

Turning to `COc1ccc(OC)c(NC(=O)COc2ccc(Cl)c(C)c2)c1`, the inhibition was 15%.

Take `CS(=O)(=O)N(Cc1ccc(Cl)cc1)c1ccc(C(=O)N2CCOCC2)cc1`: the inhibition was 8%.

Take `COc1ccc(C(=O)NC(=S)Nc2ccc(-c3nc4ccc(C)cc4o3)cc2)cc1Br`: the inhibition is 60% (active).

For the compound `Cc1ccc(C)n1-c1ccc(Cl)c(C(=O)O)c1`, the inhibition is 53% (active).

As for `O=S(=O)(Nc1cccc(F)c1)c1ccc2ccccc2c1`, the inhibition is 27%.

In the case of `COC(=O)c1ccccc1NC(=O)COc1ccc(Cl)cc1C`, the inhibition was 4%.

As to `COc1cc(OC)cc(C(=O)Nc2ccc3oc(-c4ccc(Cl)c(Cl)c4)nc3c2)c1`, the inhibition was 56% (active).

`N#Cc1ccccc1COc1ccc(C=C2C(=O)NC(=S)NC2=O)cc1Br`: the inhibition was 46%.

For the compound `COc1ccc(N2C(=O)c3cccc4c([N+](=O)[O-])ccc(c34)C2=O)cc1`, the inhibition is 16%.

`CCOc1ccccc1NC(=O)CSCc1ccc(Cl)cc1Cl`: the inhibition was 48%.

On to `Cc1ccc(-c2nc3ccccc3o2)cc1NC(=O)COc1ccccc1`, for which the inhibition is 8%.

In the case of `CCCC1=C(C(=O)OCC)C(c2cc(C)c(OC)cc2C)C(C#N)=C(N)O1` (stereo not given), the inhibition is 2%.

As for `CCOC(=O)C1=C(C)N=c2s/c(=C\c3ccc(-c4cc(C)c(C)c([N+](=O)[O-])c4)o3)c(=O)n2C1c1ccc(OC)cc1` (stereo not given), the inhibition was 55% (active).

As to `O=C1NN(c2ccc(Cl)c(Cl)c2)C(=O)/C1=C/c1ccc(O)c(O)c1`, the inhibition is 49%.

Regarding `COc1ccccc1CC(=O)Nc1ccc(C)c(Cl)c1`, the inhibition was 5%.

For `Cc1ccc(S(=O)(=O)/N=C2/C=C(Sc3nnnn3-c3ccccc3)C(=O)c3ccccc32)cc1`, the inhibition was 43%.

For `Cc1ccc(NC(=O)c2c(NC(=O)c3ccc([N+](=O)[O-])cc3)sc3c2CCCC3)cc1`, the inhibition is 0%.

As for `COc1cccc(OCCn2cc(C=C3C(=O)NC(=S)NC3=O)c3ccccc32)c1`, the inhibition is 57% (active).

`COc1cccc(NC(=O)Nc2nnc(-c3ccccc3I)s2)c1`: the inhibition was 0%.

Take `O=C1NC(=O)N(Cc2ccco2)C(=O)/C1=C\C=C\c1ccccc1`: the inhibition is 52% (active).

Take `COc1ccccc1-n1c(O)c(C=C2C=Nc3ccccc32)c(=O)[nH]c1=S`: the inhibition was 7%.

One may read the inhibition as how much of the control response was suppressed.
